# In the library only some 5.4% were active in any assay of this set; here they are far more common.
# p53 reactivator: qHTS assay for re-activators of p53 using a Luc reporter. Potency, µM (series often up to 92.2 µM), for inactives: at the highest dose activity change, positive = activation, actives largely listed as activators. AID 504706, 2011. H1299 p53-A138V BP100-luciferase reporter, luminescence, 24 h. hit rate 0.063% among 320,000; further: potency means the concentration at half of the fitted maximal effect; % of control where 0% means no effect; nearly all actives have a fitted effect of over 45% in size
#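 p53-null H1299 cells stably carrying temperature-sensitive p53-A138V and a BP100-luciferase reporter were pinned with compounds (4-point, 1:5 series) and held 24 hrs at 37 deg C. Luminescence was read 10 min after detection reagent.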
# Gal4-VP16 FLuc: VP16 counterscreen qHTS for inhibitors of ROR gamma transcriptional activity | hit rate 3.5% among 310,000 | Drosophila S2 Gal4-VP16 UAS-luciferase, luminescence, 20 h | Potency, µM (doses to about 53.6 µM), for the others: at the highest dose activity, negative = inhibition, most hits filed as inhibitors;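 further: Gal4-VP16 expression switched on by copper sulfate through the metallothionein promoter; potency means the concentration at half of the fitted maximal effect; on the % scale 0 is the no-effect control and ±100 the full control effect; nearly all actives have a fitted effect of over 50% in size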
# CtBP-E1A inh: qHTS Assay for Inhibitors of the CtBP/E1A Interaction. activity change, % (no concentration beside the values). AID 651724, 2012. hit rate 0.49% among 340,000. AlphaScreen GST-E1A/His-CtBP binding, 1536-well; hits give low values; in the data active means activity change below about -65%; inconclusive means mostly about -30% to -63%; further: on the % scale 0 is the no-effect control and ±100 the full control effect
#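 Steps: dispense buffer (Tris pH 8.0, NaCl 300 mM, TCEP 1 mM, BSA, Tween 20); add 5X protein mix (GST-E1A, His-CtBP, 125 nM each); pin 23 nL compound; 2 h at 37 °C, dark; add 5X beads (50 ug/mL); 1 h; read.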
# Six1-Eya2 blk: qHTS Assay for Inhibitors of the Six1/Eya2 Interaction; Homeobox protein SIX1 (Homo sapiens) + Protein phosphatase EYA2 (Homo sapiens), …; AlphaScreen GST-Six1/His-Eya2 binding, biochemical; hits give low values; activity change, % (no concentration beside the values); hit rate 0.56% among 360,000; AID 651725, 2012; in the data active means activity change below about -65%; inconclusive means mostly about -30% to -63%; further: on the % scale 0 is the no-effect control and ±100 the full control effect
#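 GST-Six1 + His-Eya2 (5X stock: 250/500 nM); Tris pH 8.0, 300 mM NaCl, 0.05% BSA, 0.02% Tween 20; GSH donor/Ni acceptor beads; 1 h 37 °C dark; AlphaScreen readout.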
# RORg inh: qHTS for inhibitors of ROR gamma transcriptional activity; Nuclear receptor ROR-gamma (Mus musculus), P51450; Drosophila S2 Gal4-RORgamma UAS-luciferase reporter, 20 h; Potency, µM (titrated, usually from 53.6 µM), for inactives: at the top dose activity change, negative = inhibition, most hits filed as inhibitors; hit rate 5.4% among 310,000; further: potency means the concentration at half of the fitted maximal effect; on the % scale 0 is the no-effect control and ±100 the full control effect; nearly all actives have a fitted effect of over 60% in size
#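 Using a luciferase readout, inhibitors were identified by reduced reporter activity in Drosophila cells coexpressing a copper-inducible Gal4–ROR gamma fusion and UAS-driven Photinus luciferase, incubated 20 hr after 700 uM copper sulfate.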
# Active calls of the source: *; ? = inconclusive; · = no result shown; [ ] = dose if it differs, or a comment. Unless noted, the call rests on the fitted dose curve; in most records, active means well fitted curve in the direction sought with a large enough effect; inconclusive means small, poorly fitted or top-dose-only effect, or another doubt; inactive means no such curve, though single readings can be large; an effect the other way counts as inactive or inconclusive.
SMILES,p53 reactivator,Gal4-VP16 FLuc,CtBP-E1A inh,Six1-Eya2 blk,RORg inh
CN(C)c1ccc(-c2sc(Nc3ccccc3)n[n+]2-c2ccc(F)cc2)cc1,10%,3%,-1,4,14µM*
C=C(C)COc1ccc(-c2nc(N)ncc2-c2ccc(OC)c(OC)c2)c(O)c1,-7%,-10%,-10,-23,-22%
CCOC(=O)N1CCN(C(=O)CSc2nnc(-c3ccc(Cl)s3)o2)CC1,11%,4%,·,·,0%
CCOC(=O)Cc1cc(=O)[nH]c(Nc2nc3ccccc3o2)n1,?,16µM*,-13,-5,10µM*
Clc1cccc(C=NC=Nc2cccc(Cl)c2)c1,·,-7%,·,·,0%
CCOc1ccc(C2C(C#N)=C(N)SC(N)=C2C#N)cc1OCC,-4%,7.9µM*,-2,-4,-28%
COc1ccc(NS(=O)(=O)c2ccc(O)c(NC(=O)c3ccc(S(=O)(=O)N4CCCCCC4)cc3)c2)cc1,-2%,-7%,-4,-7,5%
Cc1ccccc1-c1cc(C(=O)Nc2nc3c(s2)CCCC3)c2ccccc2n1,-3%,-18%,-19,-15,10µM*
Cc1cccc(OCCCCc2c(C)n[nH]c2C)c1C,-11%,?,1,-2,14µM*
O=C(N/N=C\c1c(O)ccc2ccccc12)c1ccc(S(=O)(=O)N2CCCCC2)cc1,5%,4µM*,5,-17,2.5µM*
O=C(NNC(=O)c1ccccc1OCc1ccccc1Cl)c1csc(N2CCOCC2)n1,-3%,?,-8,-5,13µM*
Nc1ccc(-c2nc3ccc(N)cc3[nH]2)cc1,11%,-27%,·,-4,?
Cc1cccc(OCCn2c(S(=O)(=O)O)nc3ccccc32)c1,27%,-2%,8,0,18%
Nc1nonc1-n1nnc(C(=O)N/N=C/c2cc(Br)cs2)c1-c1ccccc1,-6%,5µM*,0,16,6.3µM*
COc1cc(/C=N/NC(N)=O)ccc1OC(=O)c1ccc(C)cc1,21%,0%,·,·,-11%
CC(=O)N1CCN(c2nc(CC(C)C)c3c(c2C#N)CCC3)CC1,-7%,1%,0,-10,12%
Cc1ccccc1-c1ccc2ncnc(N(C)Cc3ccco3)c2c1,·,-4%,·,·,-4%
O=c1c(-c2ccc(F)cc2)nc2cnc(N3CCOCC3)nc2n1CCc1ccccc1,·,1%,·,·,-12%
COc1ccccc1-c1cc(C(=O)N/N=C/c2ccc(C)o2)c2ccccc2n1,·,·,-22,-20,·
Cc1ccc(C(F)(F)F)cc1NC(N)=S,-3%,-4%,2,0,-32%
O=C(CNC(=O)c1nc[nH]c1C(=O)N1CCNCC1)OCc1ccccc1,-4%,·,4,1,·
NNC(=O)c1cc(C2CC2)nc2ccc(Br)cc12,2%,-8%,-3,3,-19%
CC(C)(C)c1ccc(-n2ncc3c2CCCC3NC(=O)CN2CCOC2=O)cc1 (configuration not stated),-29%,13µM*,1,2,-3%
COc1cccc2c1C(=O)c1c(O)c3c(c(O)c1C2=O)C[C@](O)(C(=O)CO)C[C@@H]3O[C@H]1C[C@H](N)[C@@H](O)[C@H](C)O1,·,0%,·,·,-4%[10 µM]
Cc1cc(OCC(=O)NCCCn2ccnc2)c2c(C)cc(=O)oc2c1,-2%,0%,3,0,-16%
SMILES,p53 reactivator,Gal4-VP16 FLuc,CtBP-E1A inh,Six1-Eya2 blk,RORg inh
CCn1c(SCc2ccc(Cl)cc2)nc2nc3c(cc2c1=O)CCCC3,5%,?,1,4,13µM*
CC1CCc2c(sc(NC(=O)CCc3nc4ccccc4c(=O)[nH]3)c2C#N)C1 (configuration not stated),?,·,·,1,·
CC(C)Nc1nc(NNc2nc(Cl)nc(NC(C)(C)C)n2)nc(NC(C)C)n1,-2%,1.8µM*,·,-3,0.4µM*
Fc1ccc(-n2c(-c3ccc4ccccc4n3)n[nH]c2=S)cc1,3%,1%,0,1,13%
COc1ccc(/C=C/C(=O)c2ccc(O)cc2)cc1CN1CCOCC1,?,-2%,-86*,?,38%
Nc1ccccc1S(=O)(=O)C(F)F,0%,9%,·,2,0%
COc1ccc(-n2c(CNc3ccc(C)cc3)nnc2SCC(=O)Nc2nc(-c3ccccc3)cs2)cc1,-7%,-8%,1,-2,15%
Cc1cccc(NC(=S)NC2CCCC2)c1,1%,-15%,1,-2,22%
COc1ccc(CN(Cc2ccc(C(=O)O)cc2)C(=S)Nc2cccc(C)c2)cc1OC,-5%,7%,-1,-6,-22%
Cn1c(=O)c2nc(NCc3ccccc3)cnc2n(C)c1=O,-1%,4%,7,-16,21%
Cc1cc(CNC(=O)c2cccc([N+](=O)[O-])c2C)c2ccccc2n1,-6%,10µM*,4,-4,-26%
CCc1nnc(N/N=C/c2ccc(N3CCC(C)CC3)c([N+](=O)[O-])c2)n1N,-9%,?,?,-26,10µM*
CC(C)(C)OC(=O)[C@H](CCCCN)NC(=O)c1[nH]cnc1C(=O)N[C@@H](Cc1ccccc1)C(=O)OCc1ccccc1,-2%,·,-9,-9,·
CC(C)(CC(=O)O)CC(=O)N1CCN(c2nc3cc(Cl)ccc3s2)CC1,5%,18%,2,-3,27%
CCCC1SCC(C)(C)NC1=O (configuration not stated),·,·,12,8,·
Cc1cccc(NC2=NC(=S)N(c3cccc(C(=O)O)c3)C23CCCCC3)c1,8%,0%[10 µM],·,-3,3%
Cc1onc(-c2ccccc2)c1-c1nnc(-c2ccccc2C(F)(F)F)o1,-5%,2%,23,7,29%
O=C(O)CC(NC(=O)C12CC3CC(CC(C3)C1)C2)c1ccc(F)cc1 (configuration not stated),-4%,9%,3,16,11%
C/C(=N\NC(=O)c1ccccc1Cl)c1ccccn1,?,2.8µM*,·,-91*,1.3µM*
COc1ccc(-c2ccc(=O)n(Cc3ccccc3)n2)cc1,-4%,1%,·,10,8%
Cc1ccc2nc3cc([N+](=O)[O-])cc([N+](=O)[O-])c3cc2c1,?,2.2µM*,0,-13,?
O=C(Cc1ccc(Cl)cc1)Nc1nc2ccccc2[nH]1,3%,7.1µM*,8,5,0.28µM*
COc1ccc(Nc2nc(N)nc(CN3CCC(Cc4ccccc4)CC3)n2)cc1,-5%,?,-1,-18,11µM*

# High-throughput results (PubChem)
